We go through eight compounds from PubChem BioAssay (NCATS).

A number with no mark means an inactive call. Results filed as inconclusive are left out. The source made the active and inactive calls. Unless noted, the call rests on the fitted dose curve; in most records, active means well fitted curve in either direction with a large enough effect (not every such curve was filed as active); inconclusive means small, poorly fitted or top-dose-only effect, or another doubt; inactive means flat fitted curve, though single readings scatter.

Assay [1] addresses Lysosomal acid glucosylceramidase (Homo sapiens) (UniProt P04062). Put plainly: Glucocerebrosidase-p2 (AID 348; in the data active means potency below about 10 µM; further: potency means the concentration at half of the fitted maximal effect). Particulars: purified GBA, blue fluorogenic substrate, 40 min. Summed up: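 Normal human glucocerebrosidase (0.2 nM) with blue fluorogenic substrate (80 uM final) in citrate/phosphate pH 5.9 with 10mM sodium taurocholate, 0.01% tween-20; 40 min RT, NaOH/glycine stop; fluorescence Ex 365/Em 440; AC50 from a titration from 0.6 nM upwards.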

The nature of assay [2]: AP1 Signaling Pathway (AID 357).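 Further: ME-180 reporter cells stimulated with EGF at its EC50 level; on the % scale 0 is the no-effect control and ±100 the full control effect.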 The settings on record: ME-180 AP-1-bla reporter, EGF-induced, beta-lactamase ratio, 5 h; at 7.69 µM (top of the series) unless noted. The method in brief: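 Beta-lactamase reporter under AP-1 response element, ME-180 background. Stimulus: EC50 EGF. Compound exposure 5 h, 37 °C. Detection: CCF4, 2.5 h RT, 460/530 nm. Values: AC50 from titration.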

Assay [3] is described as follows: NFAT Signaling Pathway (AID 444).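 Further: carbachol stimulus at about its EC50 of 1 µM final; on the % scale 0 is the no-effect control and ±100 the full control effect.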 Particulars: Jurkat NFAT-bla M1, carbachol, beta-lactamase ratio, 5 h; at 7.69 µM (top of the series) unless noted. Summed up:
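Jurkat cells carrying an NFAT-driven β-lactamase reporter and co-transfected muscarinic M1 receptor were treated with compound plus carbachol (1 uM final, an EC50 level) for 5 h at 37 °C. CCF4 loading followed for 1 h at RT; 460/530 nm ratio gave %activity.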

Assay [4] is described as follows: Stat Signaling Pathway (AID 446).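 Further: ME-180 cervical cancer cells given 40 pM IL-6 alongside compound; SIE-controlled beta-lactamase reporter measured as 460/530 nm FRET emission ratio; on the % scale 0 is the no-effect control and ±100 the full control effect.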 Particulars: ME-180 (cervical carcinoma) SIE beta-lactamase reporter, IL-6 stimulated, 5 h; at 7.69 µM (top of the series) unless noted. Summed up:
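Overnight-plated ME-180 cells bearing a STAT Inducible Element beta-lactamase reporter; 5 h co-exposure to compound and 40 pM IL-6; values normalized to 300 pM IL-6 and 125 nM JAK inhibitor controls.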

Assay [5] deals with Glucocorticoid receptor (Homo sapiens) (UniProt P04150). Put plainly: GR-GFP Redistribution (AID 450;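 active means compounds whose dose series gives a full or clear partial fitted curve of increased nuclear translocation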; further: potency means the concentration at half of the fitted maximal effect). Particulars: U2OS GR-GFP nuclear translocation, laser cytometry, 2 h.
The target is the same in assay [6]. The assay can be described thus: GR-EFC Redistribution (AID 451; calls by dose curve; further: potency means the concentration at half of the fitted maximal effect). The settings on record: CHO-K1 GR-EFC translocation, beta-gal luminescence, 2 h. The method in brief: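 CHO-K1 cells stably expressing nuclear-localized β-gal enzyme acceptor and GR fused C-terminally to the enzyme donor fragment; ligand-driven nuclear translocation restores β-gal by complementation. Compounds titrated up to 46 uM final, 2 h at 37 °C; luminescence read.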

Assay [7] deals with Mitogen-activated protein kinase 10 (Mus musculus) (UniProt Q61831). The assay can be described thus: JNK3 AlphaScreen Assay (AID 530).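 Further: kinase came from lysate of stimulated human HepG2 cells; on the % scale 0 is the no-effect control and ±100 the full control effect.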 The settings on record: JNK3 lysate, c-Jun phosphorylation; series mostly up to 11.4 µM. Summed up: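 Biotinylated GST-cJun(1-79) served as substrate for JNK3 in HepG2 lysates stimulated with IL-1beta and TNF-alpha. ATP was 10 uM final, pH 7.6. Ser73 phosphorylation was quantified by AlphaScreen (680 nm excitation).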

Assay [8] deals with Cytochrome P450 1A2 (Homo sapiens) (UniProt P05177). The assay can be described thus: p450-cyp1a2 (AID 410; calls by dose curve; further: potency means the concentration at half of the fitted maximal effect;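 on activity change, negative = inhibition: -100% = full effect of reference inhibitor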). Particulars: recombinant CYP1A2, luciferin-ME demethylation, luminescence; series mostly up to 11.4 µM. The method in brief:
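Read-out is luminescence from luciferin produced by CYP1A2 demethylation of Luciferin-ME (100uM, at Km). Detection reagent stopped the 60 min NADPH-dependent reaction; signals were normalized to 57 uM furafylline.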

For assay [9], the target named is 3',5'-cyclic-AMP phosphodiesterase 4B (Homo sapiens) (UniProt Q07343). Put plainly: qHTS Assay for Inhibitors of PDE-IV (AID 607; active means well fitted activation curve with a large enough effect in the main read-out, with a control signal flat, not every such curve was filed as active; further: % of control where 0% means no effect). The settings on record: HEK293 ACTOne CNG channel cells, membrane potential fluorescence; series mostly up to 22.9 µM. The method in brief:
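Live HEK293 cells with a modified cyclic nucleotide-gated (CNG) channel report intracellular cAMP via membrane-potential dye fluorescence (ex 535/em 590 nm). Endogenous PDE-IV was targeted. Compounds were tested at up to 22.9 uM final; RO 20-1724 100 uM served as control.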

Assay [10] deals with Cytochrome P450 2C19 (Homo sapiens) (UniProt P33261). Put plainly: qHTS Assay for Inhibitors and Substrates of Cytochrome P450 2C19 (AID 899; active means well fitted curve in the direction sought with a large enough effect; an effect the other way counts as inactive or inconclusive; further: potency means the concentration at half of the fitted maximal effect; nearly all actives have a fitted effect of over 60% in size). The settings on record: recombinant CYP2C19, luciferin-H EGE luminescence; series mostly up to 11.4 µM. The method in brief:
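In 50mM KPO4, the reaction held 5nM enzyme and KM-level (10uM) Luciferin-H EGE; it ran 60 min at 37C after NADPH regeneration and a 10 min compound preincubation. Luminescence values were scaled to 57uM ketoconazole as complete inhibition.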

Assay [11] concerns the target ATP-dependent 6-phosphofructokinase (Trypanosoma brucei brucei) (UniProt O15648). Put plainly: qHTS Assay to Find Inhibitors of T. brucei phosphofructokinase: hit validation (AID 492961; active means well fitted curve in the direction sought with a large enough effect; an effect the other way counts as inactive or inconclusive). The settings on record: T. brucei PFK, ADP-Glo luminescence; series mostly up to 51.4 µM. The method in brief: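 Reaction: 0.1 M triethanolamine pH 8.0, 5 mM MgCl2, F6P 0.5 mM, ATP 0.1 mM, PFK 1.25 nM, 45 min RT. Read-out: ADP-Glo luminescence. Analysis: concentration-response fits, classed by r2 and efficacy.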

Assay [12] in a line: qHTS profiling for inhibitors of Plasmodium falciparum proliferation (AID 504749; active means well fitted curve in the direction sought with a large enough effect; an effect the other way counts as inactive or inconclusive; further: potency means the concentration at half of the fitted maximal effect; nearly all actives have a fitted effect of over 60% in size). The settings on record: P. falciparum in erythrocytes, SYBR Green DNA, 72 h. Summed up:
(§1)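 Fluorescence of SYBR Green-bound parasite DNA, read at 485/535 nm, served as the growth measure. Infected erythrocytes were cultured with compound 72 h; artemisinin (0.29 uM) and DMSO wells defined the normalization range.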

The next assay deals with W2. The description is as above. The settings on record: P. falciparum in erythrocytes, SYBR Green DNA, 72 h; series mostly up to 28.7 µM. The method in brief:
as §1

The target of assay [13] is Cytochrome P450 3A4 (Homo sapiens) (UniProt P08684). Put plainly: qHTS Assay for Activators of Cytochrome P450 3A4 (AID 885; active means well fitted curve in the direction sought with a large enough effect; an effect the other way counts as inactive or inconclusive; further: nearly all actives have a fitted effect of over 65% in size). The settings on record: recombinant CYP3A4, Luciferin-PPXE luminescence, 60 min; series mostly up to 11.4 µM. The method in brief:
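Using 20nM recombinant human CYP3A4 in potassium phosphate (200mM), substrate Luciferin-PPXE at 25uM, luminescent luciferin detection followed a 60-min RT NADPH reaction; data scaled to 57 uM ketoconazole.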

Assay [14] concerns the target Cytochrome P450 2D6 (Homo sapiens) (UniProt P10635). The assay can be described thus: qHTS Assay for Inhibitors and Substrates of Cytochrome P450 2D6 (AID 891; active means well fitted curve in the direction sought with a large enough effect; an effect the other way counts as inactive or inconclusive; further: potency means the concentration at half of the fitted maximal effect; nearly all actives have a fitted effect of over 60% in size). Particulars: recombinant CYP2D6, luciferin-ME EGE luminescence; series mostly up to 11.4 µM. Summed up: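 Luminescent read-out of luciferin formed by 5 nM human CYP2D6 demethylating 30 uM Luciferin-ME EGE (Km level) over 60 min at room temperature after NADPH regeneration addition. Data normalized to full inhibition by 1.43 uM quinidine.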

Assay [15] concerns the target Cytochrome P450 3A4 (Homo sapiens) (UniProt P08684). Put plainly: qHTS Assay for Inhibitors and Substrates of Cytochrome P450 3A4 (AID 884; active means well fitted curve in the direction sought with a large enough effect; an effect the other way counts as inactive or inconclusive; further: on the % scale 0 is the no-effect control and ±100 the full control effect; nearly all actives have a fitted effect of over 50% in size). The settings on record: recombinant CYP3A4, Luciferin-PPXE luminescence; series mostly up to 57.1 µM. Summed up: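 Luminescent readout of luciferin produced by CYP3A4 (20 nM) dealkylation of Luciferin-PPXE, 25 uM (its KM). NADPH-driven reaction ran 60 min at RT after 10 min compound preincubation; data scaled to 57 uM ketoconazole as 100% inhibition.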

Sequence of Lysosomal acid glucosylceramidase (Homo sapiens) (P04062 whole entry, looked up): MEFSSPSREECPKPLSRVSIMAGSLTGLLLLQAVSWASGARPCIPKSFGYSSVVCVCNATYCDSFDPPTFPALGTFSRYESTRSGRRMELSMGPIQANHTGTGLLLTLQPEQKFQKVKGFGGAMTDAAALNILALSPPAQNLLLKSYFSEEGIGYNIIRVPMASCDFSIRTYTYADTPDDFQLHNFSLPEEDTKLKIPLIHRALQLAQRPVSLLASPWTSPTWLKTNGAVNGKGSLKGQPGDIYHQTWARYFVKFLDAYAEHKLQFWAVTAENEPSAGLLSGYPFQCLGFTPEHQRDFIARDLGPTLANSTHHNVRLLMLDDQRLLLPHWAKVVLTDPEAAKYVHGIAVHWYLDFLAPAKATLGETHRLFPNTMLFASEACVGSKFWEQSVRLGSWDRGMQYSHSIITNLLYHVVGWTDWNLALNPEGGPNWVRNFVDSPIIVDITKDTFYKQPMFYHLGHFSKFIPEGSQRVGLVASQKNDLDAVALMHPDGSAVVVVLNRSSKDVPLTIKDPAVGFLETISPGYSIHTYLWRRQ
Sequence of 3',5'-cyclic-AMP phosphodiesterase 4B (Homo sapiens) (Q07343 whole entry, looked up): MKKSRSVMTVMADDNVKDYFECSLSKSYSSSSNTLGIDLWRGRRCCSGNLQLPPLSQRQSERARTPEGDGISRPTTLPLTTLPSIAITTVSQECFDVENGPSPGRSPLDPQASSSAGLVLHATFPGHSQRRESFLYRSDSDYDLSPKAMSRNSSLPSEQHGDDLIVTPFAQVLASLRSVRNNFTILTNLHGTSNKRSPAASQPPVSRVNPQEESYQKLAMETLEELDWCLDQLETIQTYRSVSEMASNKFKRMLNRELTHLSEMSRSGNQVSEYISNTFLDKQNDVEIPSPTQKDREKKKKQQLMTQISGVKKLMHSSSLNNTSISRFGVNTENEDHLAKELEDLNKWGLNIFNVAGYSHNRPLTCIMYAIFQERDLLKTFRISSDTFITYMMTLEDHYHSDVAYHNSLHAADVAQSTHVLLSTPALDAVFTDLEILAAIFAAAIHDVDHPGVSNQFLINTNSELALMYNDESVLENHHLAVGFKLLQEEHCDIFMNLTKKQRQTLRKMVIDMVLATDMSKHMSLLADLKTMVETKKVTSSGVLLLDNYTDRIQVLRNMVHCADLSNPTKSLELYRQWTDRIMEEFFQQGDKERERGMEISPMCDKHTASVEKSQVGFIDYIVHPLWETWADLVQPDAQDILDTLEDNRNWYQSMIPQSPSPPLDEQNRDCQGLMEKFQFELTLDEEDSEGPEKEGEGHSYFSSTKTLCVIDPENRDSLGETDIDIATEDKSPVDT
Sequence of Glucocorticoid receptor (Homo sapiens) (P04150 whole entry, looked up, the tested form may be a part): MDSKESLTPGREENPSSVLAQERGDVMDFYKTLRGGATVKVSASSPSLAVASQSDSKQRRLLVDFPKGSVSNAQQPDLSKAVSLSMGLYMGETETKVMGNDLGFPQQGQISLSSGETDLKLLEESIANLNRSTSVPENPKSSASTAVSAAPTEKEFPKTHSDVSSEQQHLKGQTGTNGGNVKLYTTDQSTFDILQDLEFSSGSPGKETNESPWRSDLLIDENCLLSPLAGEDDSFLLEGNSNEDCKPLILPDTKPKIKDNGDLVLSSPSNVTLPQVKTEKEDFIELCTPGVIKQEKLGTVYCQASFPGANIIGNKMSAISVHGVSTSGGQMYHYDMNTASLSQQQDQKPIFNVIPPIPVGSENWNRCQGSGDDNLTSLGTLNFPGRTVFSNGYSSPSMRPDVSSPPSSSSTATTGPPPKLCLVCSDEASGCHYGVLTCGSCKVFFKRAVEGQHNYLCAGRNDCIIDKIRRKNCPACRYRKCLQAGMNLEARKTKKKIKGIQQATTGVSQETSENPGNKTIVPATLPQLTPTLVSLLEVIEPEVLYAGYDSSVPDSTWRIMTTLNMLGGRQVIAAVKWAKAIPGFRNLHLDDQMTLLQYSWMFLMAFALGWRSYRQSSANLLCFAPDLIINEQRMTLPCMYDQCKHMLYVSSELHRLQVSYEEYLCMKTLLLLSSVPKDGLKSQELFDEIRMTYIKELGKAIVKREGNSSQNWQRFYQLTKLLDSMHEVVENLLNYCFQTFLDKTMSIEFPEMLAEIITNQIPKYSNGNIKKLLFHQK
Sequence of Cytochrome P450 1A2 (Homo sapiens) (P05177 whole entry, looked up): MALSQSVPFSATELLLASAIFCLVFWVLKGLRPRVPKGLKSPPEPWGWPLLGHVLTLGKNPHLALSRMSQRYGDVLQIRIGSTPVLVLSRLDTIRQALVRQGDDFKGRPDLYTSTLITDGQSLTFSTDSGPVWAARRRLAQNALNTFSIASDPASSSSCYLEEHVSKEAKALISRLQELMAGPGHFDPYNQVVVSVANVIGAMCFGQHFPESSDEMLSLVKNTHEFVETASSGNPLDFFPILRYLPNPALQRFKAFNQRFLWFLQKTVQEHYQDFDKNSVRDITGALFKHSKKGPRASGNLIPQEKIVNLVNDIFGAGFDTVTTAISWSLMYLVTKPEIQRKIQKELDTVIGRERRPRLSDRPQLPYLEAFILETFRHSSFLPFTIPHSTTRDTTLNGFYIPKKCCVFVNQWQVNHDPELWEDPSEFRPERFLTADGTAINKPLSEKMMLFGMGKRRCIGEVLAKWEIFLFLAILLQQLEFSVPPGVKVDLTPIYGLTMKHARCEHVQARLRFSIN
Sequence of Cytochrome P450 2C19 (Homo sapiens) (P33261 whole entry, looked up): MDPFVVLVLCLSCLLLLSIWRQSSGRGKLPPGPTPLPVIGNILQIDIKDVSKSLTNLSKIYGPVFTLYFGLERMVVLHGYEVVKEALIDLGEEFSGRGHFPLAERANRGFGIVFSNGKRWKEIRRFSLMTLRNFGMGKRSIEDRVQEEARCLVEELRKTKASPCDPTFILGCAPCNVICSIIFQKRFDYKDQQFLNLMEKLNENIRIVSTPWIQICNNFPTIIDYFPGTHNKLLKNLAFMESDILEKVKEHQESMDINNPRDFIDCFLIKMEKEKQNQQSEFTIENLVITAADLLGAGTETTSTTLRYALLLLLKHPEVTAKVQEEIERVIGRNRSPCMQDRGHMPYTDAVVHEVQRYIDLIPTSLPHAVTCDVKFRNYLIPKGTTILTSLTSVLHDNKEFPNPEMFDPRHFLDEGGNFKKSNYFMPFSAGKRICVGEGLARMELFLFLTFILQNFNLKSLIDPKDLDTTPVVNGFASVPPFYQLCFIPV
Sequence of Cytochrome P450 3A4 (Homo sapiens) (P08684 whole entry, looked up): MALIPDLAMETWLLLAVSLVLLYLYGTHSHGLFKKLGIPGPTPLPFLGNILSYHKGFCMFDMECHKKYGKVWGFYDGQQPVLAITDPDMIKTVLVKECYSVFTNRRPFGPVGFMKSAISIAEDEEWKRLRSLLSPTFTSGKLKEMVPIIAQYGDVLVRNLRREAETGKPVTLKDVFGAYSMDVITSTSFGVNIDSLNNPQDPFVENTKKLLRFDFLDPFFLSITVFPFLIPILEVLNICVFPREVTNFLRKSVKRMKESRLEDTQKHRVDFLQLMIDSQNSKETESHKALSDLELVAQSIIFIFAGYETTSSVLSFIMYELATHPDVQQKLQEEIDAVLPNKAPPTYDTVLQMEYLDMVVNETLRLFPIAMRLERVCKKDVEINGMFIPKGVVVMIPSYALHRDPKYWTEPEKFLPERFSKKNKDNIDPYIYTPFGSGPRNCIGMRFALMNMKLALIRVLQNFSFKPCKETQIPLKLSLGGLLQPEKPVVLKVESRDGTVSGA
Sequence of ATP-dependent 6-phosphofructokinase (Trypanosoma brucei brucei) (O15648 whole entry, looked up): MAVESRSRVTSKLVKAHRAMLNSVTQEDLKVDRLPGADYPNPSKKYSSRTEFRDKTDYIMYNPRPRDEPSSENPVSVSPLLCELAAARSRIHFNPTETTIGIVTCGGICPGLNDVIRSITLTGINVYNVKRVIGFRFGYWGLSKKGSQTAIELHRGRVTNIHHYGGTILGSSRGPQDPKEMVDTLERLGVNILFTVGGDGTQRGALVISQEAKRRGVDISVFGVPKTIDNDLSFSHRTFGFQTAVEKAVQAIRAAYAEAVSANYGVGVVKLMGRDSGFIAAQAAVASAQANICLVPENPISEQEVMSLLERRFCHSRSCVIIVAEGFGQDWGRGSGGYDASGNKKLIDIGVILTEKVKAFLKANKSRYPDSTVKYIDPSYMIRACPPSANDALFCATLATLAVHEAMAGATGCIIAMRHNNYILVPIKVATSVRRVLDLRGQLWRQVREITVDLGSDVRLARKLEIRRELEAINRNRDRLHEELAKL
Sequence of Cytochrome P450 2D6 (Homo sapiens) (P10635 whole entry, looked up): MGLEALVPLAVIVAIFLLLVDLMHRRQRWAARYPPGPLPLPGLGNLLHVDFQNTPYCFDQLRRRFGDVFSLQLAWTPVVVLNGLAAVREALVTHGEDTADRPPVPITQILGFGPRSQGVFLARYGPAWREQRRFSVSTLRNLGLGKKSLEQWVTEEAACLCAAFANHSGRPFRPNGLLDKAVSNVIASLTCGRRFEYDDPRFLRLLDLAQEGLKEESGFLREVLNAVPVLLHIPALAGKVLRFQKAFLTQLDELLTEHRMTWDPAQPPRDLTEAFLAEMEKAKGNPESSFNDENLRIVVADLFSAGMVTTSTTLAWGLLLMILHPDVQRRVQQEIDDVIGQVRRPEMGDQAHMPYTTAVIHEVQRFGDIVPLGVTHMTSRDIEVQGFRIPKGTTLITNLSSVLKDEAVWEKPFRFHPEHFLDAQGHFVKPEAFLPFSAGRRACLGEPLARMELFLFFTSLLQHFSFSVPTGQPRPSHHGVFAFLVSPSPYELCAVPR

As to `NC(N)=NC[C@H](N)C(=O)O`, the Potency was more than 11.4 µM in [1], more than 46 µM in assay [5] and more than 9.22 µM in assay [6]. The values for the activity change, negative = inhibition in assay [2] and in assay [3] were 1.65% and 10.9%, respectively. Besides, in [4], the activity, negative = inhibition was 0.308%. The Potency result in assay [7] was “inactive”.
For `Oc1ccc(Cl)cc1Cc1cc(Cl)cc(Cc2cc(Cl)ccc2O)c1O`, the Potency in [1] was more than 11.4 µM; in [5], more than 46 µM; in assay [6] it was more than 9.22 µM; in [10] it was 1.26 µM (active). Besides, the activity change, negative = inhibition in assay [2] was -14%; in assay [8], -23.8% [at 2.29 µM]. The Potency entry in assay [7] and in [9] was “inactive” throughout.
Turning to `CC(C)(C)c1ccc(CN2CCN([C@H](c3ccccc3)c3ccc(Cl)cc3)CC2)cc1`, the Potency in assay [1] was more than 11.4 µM; in assay [5], more than 46 µM; in [6] it was more than 9.22 µM; in assay [12] (parasite line A), 7.94 µM (active); in assay [12] (parasite line B) it was 12.6 µM (active); in the assay on W2, 3.38 µM (active). Also, the activity change, negative = inhibition is 2.89% in assay [2] and -9.36% in assay [3]. In addition, the activity, negative = inhibition in assay [4] was 0.758%. Besides, the Potency entry in [7] and in [9] was “inactive” in each case. Also, the call in [11] was inactive.
In the case of `O[C@@H](c1cc([C@@]23C[C@H]4CC[C@@H]2C[C@H](C4)C3)nc2c(Cl)cc(Cl)cc12)[C@@H]1CCCCN1`, the Potency was more than 11.4 µM in assay [1] and more than 9.22 µM in assay [6]. Further, the values for the activity change, negative = inhibition in assay [2] and in assay [8] were 1.64% and -10.5% [at 2.29 µM], respectively. For the same compound, in assay [4], the activity, negative = inhibition is 0.88%. The Potency entry in assay [7] and in assay [9] was “inactive” each time.
Regarding `O=C(O)Cc1[nH]cnc1C(=O)O`, the Potency in assay [1] is more than 11.4 µM; in [5] it was more than 46 µM; in assay [6] it was more than 9.22 µM. The activity change, negative = inhibition was -11% in assay [2] and 7.88% in assay [3]. Moreover, in [4], the activity, negative = inhibition is -3.92%.
With `N#Cc1ccc(CN2CC3(CCN(C(=O)c4cc(C(F)(F)F)cc(C(F)(F)F)c4)CC3)C2)cc1`, the Potency in assay [1] was more than 11.4 µM; in assay [6] it was more than 46 µM. For the same compound, the activity change, negative = inhibition in assay [2] was -21.3%. The Potency entry in assay [8], in assay [7] and in assay [9] was “inactive” in each case. The activity, negative = inhibition in [4] is 7.48%.
Consider `Nc1ccccc1S[C@@H](C[N+](=O)[O-])c1ccc2c(c1)OCO2`, for which the Potency in assay [1] was more than 11.4 µM; in [8], 0.631 µM (active); in assay [6], more than 9.22 µM; in assay [14], 3.98 µM (active); in assay [10], 1.58 µM (active). In assay [2], the activity change, negative = inhibition is 11.2%. In addition, the activity, negative = inhibition in assay [4] is -19.6%. Further, the Potency result in [7] and in assay [13] was “inactive” throughout.
Take `O=C(O)c1cc(N=Nc2ccc([N+](=O)[O-])cc2)ccc1O`: the Potency in assay [1] is more than 11.4 µM; in assay [5], more than 46 µM; in assay [6] it was more than 9.22 µM. For the same compound, the activity change, negative = inhibition is -28% in assay [2] and 28.6% in assay [3]. The activity, negative = inhibition in assay [4] was -2.69%. For the same compound, the Potency result in assay [7], in assay [9] and in assay [15] was “inactive” each time.
